Ten molecules from ChEMBL document CHEMBL3988442, “University of Dundee, Small-Polar-MMV Screening Library” (2021) can be followed below.

Common to all, as to set-up: scale not given: direction of the effect not stated beside the values
Experiment [1] has as its target Protein translocase subunit SecA (Escherichia coli (strain K12)) (UniProt P10408). Description: Assay to Identify E. coli SecA ATPase Inhibitors. Type of experiment: functional. The settings on record: 30 µM.
Experiment [2] deals with T1, Ubiquitin-activating enzyme e1, putative (Leishmania donovani (strain BPK282A1)) (UniProt E9BSI1).
T1 sequence (whole entry): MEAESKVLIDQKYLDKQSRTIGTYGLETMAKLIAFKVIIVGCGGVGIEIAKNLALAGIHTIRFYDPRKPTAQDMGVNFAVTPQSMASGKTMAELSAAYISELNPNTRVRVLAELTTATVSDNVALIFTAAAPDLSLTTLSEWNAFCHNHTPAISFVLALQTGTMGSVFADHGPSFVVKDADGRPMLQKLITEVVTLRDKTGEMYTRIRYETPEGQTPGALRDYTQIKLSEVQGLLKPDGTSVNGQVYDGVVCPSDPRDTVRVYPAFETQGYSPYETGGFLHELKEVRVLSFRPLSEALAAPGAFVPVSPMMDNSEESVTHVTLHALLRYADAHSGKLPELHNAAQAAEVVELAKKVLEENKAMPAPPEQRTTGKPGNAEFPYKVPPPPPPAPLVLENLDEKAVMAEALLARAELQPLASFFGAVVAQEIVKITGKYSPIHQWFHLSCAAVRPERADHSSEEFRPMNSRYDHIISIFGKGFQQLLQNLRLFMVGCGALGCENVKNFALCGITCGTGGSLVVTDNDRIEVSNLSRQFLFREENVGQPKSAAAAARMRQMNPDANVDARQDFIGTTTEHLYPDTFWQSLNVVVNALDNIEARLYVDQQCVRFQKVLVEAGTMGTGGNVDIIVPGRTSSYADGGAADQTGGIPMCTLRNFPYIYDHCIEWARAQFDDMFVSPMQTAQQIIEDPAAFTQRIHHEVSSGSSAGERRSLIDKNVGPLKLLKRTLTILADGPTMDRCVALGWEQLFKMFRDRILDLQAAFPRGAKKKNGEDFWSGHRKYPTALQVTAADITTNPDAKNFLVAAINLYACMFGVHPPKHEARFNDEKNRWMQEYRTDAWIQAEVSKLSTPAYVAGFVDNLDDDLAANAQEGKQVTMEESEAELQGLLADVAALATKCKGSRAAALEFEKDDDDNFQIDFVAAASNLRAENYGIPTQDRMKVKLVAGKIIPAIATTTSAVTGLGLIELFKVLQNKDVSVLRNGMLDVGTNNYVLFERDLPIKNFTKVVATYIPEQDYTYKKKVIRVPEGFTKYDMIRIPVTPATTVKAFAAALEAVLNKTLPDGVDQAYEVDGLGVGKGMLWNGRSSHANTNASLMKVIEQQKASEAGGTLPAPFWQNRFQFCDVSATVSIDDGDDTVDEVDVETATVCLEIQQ
Briefly: Leishmania donovani Ubiquitin Activating Enzyme (LdE1). It is filed as functional. The settings on record: 30 µM.

For experiment [3], the target named is Sialic acid-binding Ig-like lectin 9 (Homo sapiens) (UniProt Q9Y336). Briefly: Hs-Siglec9 ALPHAscreen SOP 20170721. The settings on record: 10 µM. Background: In Alpha technology, singlet oxygen from a donor bead excites a nearby acceptor bead.
A further experiment has as its system Trypanosoma cruzi. Briefly: Trypanosoma cruzi phosphomannomutase and mannose-1-phosphate guanylyltransferase assay. It is filed as functional. The settings on record: 10 µM.
The target of experiment [4] is T2, Arginase-2, mitochondrial (Homo sapiens) (UniProt P78540).
T2 sequence (whole entry): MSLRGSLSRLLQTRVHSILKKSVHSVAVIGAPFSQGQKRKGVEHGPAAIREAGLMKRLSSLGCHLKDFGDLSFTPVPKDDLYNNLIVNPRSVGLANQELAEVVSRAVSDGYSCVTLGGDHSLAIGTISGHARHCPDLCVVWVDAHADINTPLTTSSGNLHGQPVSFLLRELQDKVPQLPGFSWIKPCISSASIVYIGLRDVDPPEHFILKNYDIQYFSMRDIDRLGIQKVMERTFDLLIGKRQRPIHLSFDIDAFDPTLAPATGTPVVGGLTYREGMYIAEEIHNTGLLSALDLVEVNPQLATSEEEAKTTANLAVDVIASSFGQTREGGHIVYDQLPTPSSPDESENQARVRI
Briefly: in vitro enzyme assay to detect the production of urea directly proportional to the activity of Arginase II. Also: in the data most compounds retested in dose-response had high values. Type of experiment: functional. The settings on record: 33.3 µM.

The target in experiment [5] is T3, Proteasome subunit beta (Trypanosoma cruzi) (UniProt O96673).
T3 sequence (whole entry): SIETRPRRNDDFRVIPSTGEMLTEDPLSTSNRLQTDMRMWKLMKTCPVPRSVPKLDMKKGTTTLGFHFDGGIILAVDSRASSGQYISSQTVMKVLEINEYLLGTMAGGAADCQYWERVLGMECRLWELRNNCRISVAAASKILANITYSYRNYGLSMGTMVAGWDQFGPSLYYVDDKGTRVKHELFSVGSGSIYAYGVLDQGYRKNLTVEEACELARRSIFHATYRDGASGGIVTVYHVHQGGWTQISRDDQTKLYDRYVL
Briefly: Trypanosoma cruzi proteasome chymotrypsin-like activity (TcProtChymo) assay. Also: in the data most compounds retested in dose-response had high values. It is filed as functional. The settings on record: 9.37 µM.

The species named for a further experiment is Homo sapiens. Description: To identify inhibition of the IFN signalling (Jak-Stat) pathway via expression of an eGFP reporter gene under the control of an IFN-stimulated response element (ISRE) containing MxA promoter. The settings on record: 30 µM. Type of experiment: functional. (A reporter such as luciferase makes a cellular process visible.)
The target in experiment [6] is T4, Tyrosyl-tRNA synthetase, putative (Trypanosoma cruzi (strain CL Brener)) (UniProt Q4DSP6).
T4 sequence (whole entry): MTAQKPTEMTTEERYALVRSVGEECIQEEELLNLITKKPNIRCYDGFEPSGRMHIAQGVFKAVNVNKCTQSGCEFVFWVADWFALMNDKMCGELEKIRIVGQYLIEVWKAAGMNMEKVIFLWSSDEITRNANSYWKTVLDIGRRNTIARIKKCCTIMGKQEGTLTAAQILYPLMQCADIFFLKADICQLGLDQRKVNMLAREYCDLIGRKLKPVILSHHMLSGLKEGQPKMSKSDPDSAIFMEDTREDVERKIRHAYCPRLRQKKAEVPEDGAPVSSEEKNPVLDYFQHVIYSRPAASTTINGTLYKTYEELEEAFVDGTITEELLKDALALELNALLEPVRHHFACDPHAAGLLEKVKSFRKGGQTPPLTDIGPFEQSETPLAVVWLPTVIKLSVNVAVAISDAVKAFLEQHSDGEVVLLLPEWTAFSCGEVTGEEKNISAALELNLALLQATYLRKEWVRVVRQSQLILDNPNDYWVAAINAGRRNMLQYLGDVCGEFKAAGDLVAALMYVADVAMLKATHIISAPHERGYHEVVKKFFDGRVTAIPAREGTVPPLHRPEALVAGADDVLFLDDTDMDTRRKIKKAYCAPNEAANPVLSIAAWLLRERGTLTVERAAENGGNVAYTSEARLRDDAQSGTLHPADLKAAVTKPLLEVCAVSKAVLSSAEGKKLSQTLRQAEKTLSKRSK
Description: Trypanosoma cruzi tyrosyl tRNA synthetase (TcYRS) _High Tyrosine SOP. Also: in the data most compounds retested in dose-response had high values. It is filed as functional. The settings on record: 30 µM.

For experiment [7], the target named is T4, Tyrosyl-tRNA synthetase, putative (Trypanosoma cruzi (strain CL Brener)). Description: Trypanosoma cruzi tyrosyl tRNA synthetase (TcYRS) SOP. Type of experiment: functional. The settings on record: 30 µM.
For experiment [8], the target named is Chromo domain-containing protein 1 (Saccharomyces cerevisiae (strain ATCC 204508 / S288c) (Baker's yeast)) (UniProt P32657). Description: ScCHD-1 Enzyme Inhibition Assay. Also: in the data most compounds retested in dose-response had high values. Type of experiment: functional. The settings on record: 30 µM.

Each structure is given as a SMILES string. For some of these results: Entries with a potency or affinity are not part of this list.

Chain of Sialic acid-binding Ig-like lectin 9 (Homo sapiens) (Q9Y336 whole entry): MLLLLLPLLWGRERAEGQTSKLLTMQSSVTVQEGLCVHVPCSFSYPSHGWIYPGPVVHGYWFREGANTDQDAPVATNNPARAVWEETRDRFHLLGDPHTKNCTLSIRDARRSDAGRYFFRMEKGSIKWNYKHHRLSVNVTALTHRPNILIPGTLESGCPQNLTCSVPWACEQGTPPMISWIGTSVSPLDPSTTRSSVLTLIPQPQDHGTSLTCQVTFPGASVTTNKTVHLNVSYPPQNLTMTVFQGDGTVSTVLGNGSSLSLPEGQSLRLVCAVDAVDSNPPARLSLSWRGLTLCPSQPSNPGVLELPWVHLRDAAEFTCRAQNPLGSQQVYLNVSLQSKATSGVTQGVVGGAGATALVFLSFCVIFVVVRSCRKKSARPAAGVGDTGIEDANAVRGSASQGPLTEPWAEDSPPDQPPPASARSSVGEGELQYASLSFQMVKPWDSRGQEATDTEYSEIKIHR
Chain of Chromo domain-containing protein 1 (Saccharomyces cerevisiae (strain ATCC 204508 / S288c) (Baker's yeast)) (P32657 whole entry, the tested form may be a part): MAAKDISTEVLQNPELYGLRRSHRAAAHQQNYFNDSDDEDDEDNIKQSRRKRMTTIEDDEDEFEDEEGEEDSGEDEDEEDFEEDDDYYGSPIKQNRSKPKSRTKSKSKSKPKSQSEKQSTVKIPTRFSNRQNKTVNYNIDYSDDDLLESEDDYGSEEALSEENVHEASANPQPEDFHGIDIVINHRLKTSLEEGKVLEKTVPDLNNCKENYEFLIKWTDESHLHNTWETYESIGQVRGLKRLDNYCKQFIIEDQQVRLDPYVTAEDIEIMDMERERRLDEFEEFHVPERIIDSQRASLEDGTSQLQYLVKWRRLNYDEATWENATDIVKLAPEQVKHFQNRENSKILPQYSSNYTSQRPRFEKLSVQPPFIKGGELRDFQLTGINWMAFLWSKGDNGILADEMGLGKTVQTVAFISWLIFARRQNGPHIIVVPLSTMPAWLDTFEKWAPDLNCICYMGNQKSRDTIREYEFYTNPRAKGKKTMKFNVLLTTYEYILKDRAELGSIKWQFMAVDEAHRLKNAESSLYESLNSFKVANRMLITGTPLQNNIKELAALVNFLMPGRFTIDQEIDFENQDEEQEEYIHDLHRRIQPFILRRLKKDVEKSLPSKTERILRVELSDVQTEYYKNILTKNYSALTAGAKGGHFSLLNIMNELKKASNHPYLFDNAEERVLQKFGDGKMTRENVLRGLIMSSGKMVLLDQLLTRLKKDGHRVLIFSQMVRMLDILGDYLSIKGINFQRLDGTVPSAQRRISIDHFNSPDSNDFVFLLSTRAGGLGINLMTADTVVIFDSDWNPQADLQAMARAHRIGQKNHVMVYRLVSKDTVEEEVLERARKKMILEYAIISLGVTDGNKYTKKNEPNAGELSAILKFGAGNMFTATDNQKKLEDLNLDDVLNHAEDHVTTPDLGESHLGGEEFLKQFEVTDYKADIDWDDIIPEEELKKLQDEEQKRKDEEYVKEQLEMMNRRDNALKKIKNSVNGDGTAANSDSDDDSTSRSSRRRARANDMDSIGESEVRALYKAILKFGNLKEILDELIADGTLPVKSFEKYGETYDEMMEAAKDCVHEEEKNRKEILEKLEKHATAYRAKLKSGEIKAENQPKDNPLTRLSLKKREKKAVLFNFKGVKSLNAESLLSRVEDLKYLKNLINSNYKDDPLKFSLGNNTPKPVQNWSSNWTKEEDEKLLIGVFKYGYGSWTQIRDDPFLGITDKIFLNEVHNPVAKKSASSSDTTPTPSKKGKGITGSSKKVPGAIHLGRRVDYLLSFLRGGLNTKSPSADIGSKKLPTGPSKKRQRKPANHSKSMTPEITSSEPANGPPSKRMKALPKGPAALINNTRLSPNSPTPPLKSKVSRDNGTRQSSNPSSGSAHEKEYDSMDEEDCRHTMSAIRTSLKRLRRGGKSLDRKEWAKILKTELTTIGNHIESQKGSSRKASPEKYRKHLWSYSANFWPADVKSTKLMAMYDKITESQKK
Chain of Protein translocase subunit SecA (Escherichia coli (strain K12)) (P10408 whole entry): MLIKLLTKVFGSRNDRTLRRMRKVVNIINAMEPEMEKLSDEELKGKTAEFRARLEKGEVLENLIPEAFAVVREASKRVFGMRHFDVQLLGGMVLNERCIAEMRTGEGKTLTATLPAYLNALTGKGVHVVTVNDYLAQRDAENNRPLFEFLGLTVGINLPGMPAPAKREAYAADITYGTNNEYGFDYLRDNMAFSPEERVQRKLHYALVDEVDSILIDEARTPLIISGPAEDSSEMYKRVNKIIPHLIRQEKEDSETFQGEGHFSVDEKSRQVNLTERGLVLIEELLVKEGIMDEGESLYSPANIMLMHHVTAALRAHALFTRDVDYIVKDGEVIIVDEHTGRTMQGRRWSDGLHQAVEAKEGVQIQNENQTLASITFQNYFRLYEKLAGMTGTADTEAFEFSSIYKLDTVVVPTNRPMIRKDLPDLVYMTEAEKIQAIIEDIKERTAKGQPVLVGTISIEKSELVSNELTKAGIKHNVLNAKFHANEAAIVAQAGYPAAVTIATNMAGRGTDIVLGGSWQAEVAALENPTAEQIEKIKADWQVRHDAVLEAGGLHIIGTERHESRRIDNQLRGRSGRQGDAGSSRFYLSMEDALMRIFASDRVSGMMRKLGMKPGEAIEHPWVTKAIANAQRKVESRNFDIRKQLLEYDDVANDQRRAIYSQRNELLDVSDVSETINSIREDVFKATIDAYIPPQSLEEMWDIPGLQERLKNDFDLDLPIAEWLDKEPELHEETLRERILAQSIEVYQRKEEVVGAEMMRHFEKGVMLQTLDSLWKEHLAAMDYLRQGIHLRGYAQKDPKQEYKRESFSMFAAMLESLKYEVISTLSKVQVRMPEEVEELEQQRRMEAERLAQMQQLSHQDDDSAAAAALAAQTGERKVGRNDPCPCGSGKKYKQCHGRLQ

For `NCc1cn(-c2ccccc2C(=O)NCc2ccccc2)cn1`, the Percent Effect in experiment [1] was -2.27%; in experiment [2] it was 14.7%; in experiment [3], 1.6%; in the experiment with Trypanosoma cruzi, -0.592%; in experiment [4] it was 1.33%; in [5] it was 10.2%. The Percent Effect in the experiment filed under Homo sapiens is 26.2%; in experiment [6], 6.35%; in experiment [7] it was 15%; in [8], -23.1%.
For `CCOC(=O)CN1CCC2(CC1)CC(=O)c1ccc(OC)cc1O2`, the Percent Effect in [1] was -2.51%; in experiment [2] it was 27.3%; in experiment [3] it was 8.34%; with Trypanosoma cruzi, 4.13%; in experiment [4], -4.11%; in experiment [5], 19.1%. For the same molecule, the Percent Effect in the experiment filed under Homo sapiens is 7.83%; in [6], 1.93%; in experiment [7], 15%; in [8] it was -11%.
`Cc1cncc(C2CCCN(C(=O)c3ccc(C)[nH]c3=O)C2)n1` (stereo not given): the Percent Effect in experiment [1] was -4.08%; in experiment [2] it was 20%; in experiment [3], 0.301%; in the experiment with Trypanosoma cruzi it was 1.58%; in experiment [4], -1.33%; in [5] it was 18.4%. For the same molecule, the Percent Effect is -10.4% in the experiment filed under Homo sapiens, 5.29% in [6], 17.5% in experiment [7] and -23.9% in experiment [8].
Regarding `Cc1oncc1C(=O)NCc1cc(=O)n2c(n1)CN(C)CCC2`, the Percent Effect in experiment [1] is -1.85%; in experiment [2] it was 6.49%; in experiment [3] it was -2.27%; in the experiment on Trypanosoma cruzi, -8.28%; in experiment [4], 4.86%; in experiment [5] it was 24.6%. The Percent Effect in the experiment filed under Homo sapiens was 12.2%; in experiment [6], 2.63%; in [7], 12.8%; in [8] it was -1.21%.
Regarding `CC(C)(C)c1nnc(CN2CCn3c(nnc3C3CC3)C2)o1`, the Percent Effect in experiment [1] was -1.7%; in [2], -2.67%; in experiment [3] it was 0.00454%; with Trypanosoma cruzi it was -2.21%; in experiment [4], 0.444%; in experiment [5], 3.14%. Further, the Percent Effect in the experiment listed under Homo sapiens was found to be 13.2%; in experiment [6], 0.526%; in [7], 2.56%; in [8], 9.52%.
For the molecule `O=C(NCCn1ccnc1)N1CCCC1c1ccsc1` (stereo not given), the Percent Effect in experiment [1] is -1.45%; in experiment [2], 10.3%; in experiment [3], -12.8%; with Trypanosoma cruzi, 8.73%; in [4], 1.64%; in experiment [5] it was 17.7%. Besides, the Percent Effect in the experiment filed under Homo sapiens is -7.37%; in [6] it was 6.22%; in experiment [7], 20.5%; in experiment [8], -4.56%.
For the molecule `CC(C)N1CC(C(=O)NCc2ccnc(-n3cccn3)c2)CC1=O` (stereo not given), the Percent Effect in experiment [1] is -1.72%; in experiment [2], 12.8%; in [3], -8.26%; in the experiment on Trypanosoma cruzi it was 0.469%; in experiment [4], 8.2%; in experiment [5], 3.33%. Besides, the Percent Effect in the experiment filed under Homo sapiens was 25.3%; in experiment [6], 5.26%; in experiment [7] it was 13.2%; in experiment [8] it was -3.04%.
As to `CSc1ccc(Cl)c(C(=O)N2CCCC(CNS(C)(=O)=O)C2)c1` (stereo not given), the Percent Effect in experiment [1] is 0.802%; in experiment [2], 26%; in experiment [3] it was -6.07%; in the experiment on Trypanosoma cruzi, 1.12%; in [4], -14.6%; in experiment [5], 18.2%. The Percent Effect in the experiment filed under Homo sapiens was 13%; in [6], 1.96%; in experiment [7], 28.2%; in experiment [8], -11.3%.
Take `CN1CCN(CC2CC2)C(=O)c2cnc(N3CCCCC3)nc21`: the Percent Effect in [1] is -6.28%; in experiment [2], -45.3%; in experiment [3], 3.74%; in the experiment with Trypanosoma cruzi, -1.41%; in experiment [4], -3.99%; in [5], -4.83%. The Percent Effect was 19% in the experiment filed under Homo sapiens, -2.63% in experiment [6], -5.13% in [7] and -2.64% in [8].
Turning to `COc1cc(CNC(=O)C2CC(=O)N(C(C)C)C2)ccn1` (stereo not given), the Percent Effect is -1.79% in experiment [1]; 10.3% in experiment [2]; -1.27% in experiment [3]; -1.22% with Trypanosoma cruzi; 2.05% in experiment [4]; 12.7% in experiment [5]. For the same molecule, the Percent Effect was 24.4% in the experiment filed under Homo sapiens, 3.35% in [6], 10.8% in experiment [7] and -3.72% in [8].
